# Reference: PubChem BioAssay
# A number with no mark means an inactive call. For some of these results: Entries with a potency or affinity are not part of this list. The source made the active and inactive calls. Unless noted, the rule behind the calls is not given here.
# Key:
# [1] = antimalarial activity against Dd2 strain (AID 2302;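 active = growth inhibition above 50% at the single 2 µM test dose, taken to imply half-maximal potency below 2 µM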;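 note: 0% = DMSO untreated growth and 100% = chloroquine plus artemisinin killed control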); conditions: P. falciparum Dd2 in RBCs, LDH growth readout, 72 h; at 2 µM; stronger effect = higher value
# [2] = HepG2 cytotoxicity, primary screen, cytotoxicity control for P. falciparum antimalarial project, cell-based, ATP luminescence (AID 2303;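 active = inhibition above 50%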;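 note: 0% = DMSO wells and 100% = digitonin-killed cells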); conditions: HepG2 viability, 24-48 h, at 10 µM, stronger effect = higher value
# [3] = molecular target: L-lactate dehydrogenase (Plasmodium falciparum (isolate CDC / Honduras)) (UniProt Q27743); test: PfLDH activity inhibition – cell lysate, 3D7 strain, counter-screen for P. falciparum growth inhibition project (AID 2304);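 note: 0% = vehicle and 100% = reference inhibitor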; conditions: P. falciparum 3D7 crude extract, LDH APAD/NBT absorbance; at 2 µM; stronger effect = higher value
# [4] = inhibition of 3D7 malaria parasite growth – strain 3D7 (AID 2306);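 note: 0% = DMSO wells and 100% = chloroquine plus artemisinin control wells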; conditions: P. falciparum 3D7 erythrocytic growth, LDH absorbance, 72 h; at 2 µM; stronger effect = higher value
# [5] = molecular target: Calcium-dependent protein kinase 1 (Plasmodium falciparum (isolate 3D7)) (UniProt P62344); test: PfCDPK1 kinase inhibitors, biochemical, TCAMS library (AID 1159585; cut-off not given, nearly all actives have IC50 up to about 0.98 µM;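 note: inhibitors leave more ATP so luminescence rises with inhibition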); conditions: recombinant PfCDPK1, Kinase-Glo ATP depletion luminescence
# [6] = molecular target: Plasmodium falciparum protein kinase 6 (PK6, PF3D7_1337100) (UniProt Q8IDW1); test: PfPK6 kinase inhibitors, biochemical, TCAMS library (AID 1159586); conditions: recombinant PfPK6, Kinase-Glo ATP depletion luminescence
# [7] = molecular target: Protein kinase 7 (PK7), Plasmodium falciparum 3D7 (PF3D7_0213400) (UniProt Q7YTF7); test: inhibition of Plasmodium PK7 catalytic activity – biochemical, TCAMS antimalarial set, Kinase-Glo luminescence (AID 1159587); conditions: recombinant PfPK7, Kinase-Glo ATP depletion luminescence
# [8] = molecular target: Calcium-dependent protein kinase 4 (Plasmodium falciparum (isolate 3D7)) (UniProt Q8IBS5); test: PfCDPK4 kinase inhibitors, biochemical, TCAMS library (AID 1159588; cut-off not given, nearly all actives have IC50 up to about 0.91 µM); conditions: recombinant PfCDPK4, Kinase-Glo ATP depletion luminescence
# Calcium-dependent protein kinase 4 (Plasmodium falciparum (isolate 3D7)), sequence (Q8IBS5 whole entry, looked up): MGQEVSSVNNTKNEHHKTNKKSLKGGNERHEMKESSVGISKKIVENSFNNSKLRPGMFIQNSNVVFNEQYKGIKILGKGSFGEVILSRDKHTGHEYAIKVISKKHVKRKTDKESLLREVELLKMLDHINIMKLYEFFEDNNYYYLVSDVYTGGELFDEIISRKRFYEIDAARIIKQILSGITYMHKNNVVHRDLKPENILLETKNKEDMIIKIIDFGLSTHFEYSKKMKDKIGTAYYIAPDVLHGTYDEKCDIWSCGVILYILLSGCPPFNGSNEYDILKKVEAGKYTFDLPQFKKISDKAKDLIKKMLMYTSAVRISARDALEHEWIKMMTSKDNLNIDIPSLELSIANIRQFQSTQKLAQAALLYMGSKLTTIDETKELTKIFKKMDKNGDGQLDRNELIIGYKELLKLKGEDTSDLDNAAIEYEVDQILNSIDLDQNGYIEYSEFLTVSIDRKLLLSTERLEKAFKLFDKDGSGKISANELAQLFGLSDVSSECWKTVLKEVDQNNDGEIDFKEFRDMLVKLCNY
# L-lactate dehydrogenase (Plasmodium falciparum (isolate CDC / Honduras)), sequence (Q27743 whole entry, looked up): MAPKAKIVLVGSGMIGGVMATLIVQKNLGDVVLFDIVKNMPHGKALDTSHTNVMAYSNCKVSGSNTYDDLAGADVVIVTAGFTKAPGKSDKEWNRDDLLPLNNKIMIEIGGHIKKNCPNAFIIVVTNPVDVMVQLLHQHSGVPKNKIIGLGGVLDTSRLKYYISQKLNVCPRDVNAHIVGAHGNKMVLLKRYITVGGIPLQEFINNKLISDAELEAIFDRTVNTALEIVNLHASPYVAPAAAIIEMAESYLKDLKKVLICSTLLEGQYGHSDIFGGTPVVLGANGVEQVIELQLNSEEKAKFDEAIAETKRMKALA
# Calcium-dependent protein kinase 1 (Plasmodium falciparum (isolate 3D7)), sequence (P62344 whole entry, looked up): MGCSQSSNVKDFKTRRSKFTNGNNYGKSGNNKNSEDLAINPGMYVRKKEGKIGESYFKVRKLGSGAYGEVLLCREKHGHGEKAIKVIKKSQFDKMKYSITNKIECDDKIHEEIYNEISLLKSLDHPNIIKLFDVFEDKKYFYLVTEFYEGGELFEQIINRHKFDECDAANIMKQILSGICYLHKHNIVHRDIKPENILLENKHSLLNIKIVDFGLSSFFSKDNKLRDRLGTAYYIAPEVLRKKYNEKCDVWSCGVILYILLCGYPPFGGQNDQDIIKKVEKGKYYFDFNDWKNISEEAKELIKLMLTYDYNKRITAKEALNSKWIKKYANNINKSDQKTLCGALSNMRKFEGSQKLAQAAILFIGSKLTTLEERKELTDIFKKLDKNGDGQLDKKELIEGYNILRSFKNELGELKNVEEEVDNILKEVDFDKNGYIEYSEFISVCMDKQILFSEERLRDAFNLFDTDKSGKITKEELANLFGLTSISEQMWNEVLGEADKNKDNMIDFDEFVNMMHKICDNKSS
# Protein kinase 7 (PK7), Plasmodium falciparum 3D7 (PF3D7_0213400), sequence (Q7YTF7 1-343): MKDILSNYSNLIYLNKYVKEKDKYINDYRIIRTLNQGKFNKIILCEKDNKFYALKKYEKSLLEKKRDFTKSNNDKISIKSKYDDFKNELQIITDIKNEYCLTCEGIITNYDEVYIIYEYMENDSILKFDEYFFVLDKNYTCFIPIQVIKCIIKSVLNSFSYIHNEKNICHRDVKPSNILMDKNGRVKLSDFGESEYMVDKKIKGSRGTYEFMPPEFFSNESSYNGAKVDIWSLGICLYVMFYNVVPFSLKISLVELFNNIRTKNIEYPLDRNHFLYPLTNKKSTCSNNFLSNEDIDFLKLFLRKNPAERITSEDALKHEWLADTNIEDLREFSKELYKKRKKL
# Plasmodium falciparum protein kinase 6 (PK6, PF3D7_1337100), sequence (Q8IDW1 1-305): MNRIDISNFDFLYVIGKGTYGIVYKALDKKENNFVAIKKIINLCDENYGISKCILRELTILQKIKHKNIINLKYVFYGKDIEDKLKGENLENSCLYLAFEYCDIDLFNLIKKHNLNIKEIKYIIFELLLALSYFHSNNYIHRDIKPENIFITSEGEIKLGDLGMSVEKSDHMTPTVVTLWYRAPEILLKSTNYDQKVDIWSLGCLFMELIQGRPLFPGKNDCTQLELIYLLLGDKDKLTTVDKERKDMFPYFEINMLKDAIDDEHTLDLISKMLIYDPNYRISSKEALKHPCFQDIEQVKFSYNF
SMILES,growth inhibition [1],inhibition [2],inhibition [3] [%],growth inhibition [4],outcome [5],outcome [6],outcome [7],outcome [8]
COc1ccc(O)c(C(=O)c2cc(C(=O)NCCc3ccccc3)c(=O)n(CCc3ccccc3)c2)c1,18%,11%,-2,97% (active),inactive,inactive,inactive,inactive
Cc1ccccc1C1CCN(c2ccc(C(=O)Nc3ccccc3)cn2)CC1,94% (active),53% (active),-2,95% (active),inactive,inactive,inactive,inactive
COc1cccc(C(=O)N2CCOC(CCN3CCC(c4ccccc4)CC3)(c3ccc(Cl)c(Cl)c3)C2)c1 (stereo not drawn),63% (active),38%,-2,87% (active),inactive,inactive,inactive,inactive
Cc1[nH]c(CNCCCNc2cc(=O)c3ccccc3[nH]2)c(Br)c1Br,47%,-3%,4,91% (active),inactive,inactive,inactive,inactive
CC(C)(C)c1ccc(S(=O)(=O)Nc2ccccc2Cn2nc(N3CCNCC3)ccc2=O)cc1,97% (active),-5%,2,98% (active),inactive,inactive,inactive,inactive
CC1N=C(N)N=C(N)N1OCc1cccc2ccccc12 (stereo not drawn),4%,66% (active),-2,93% (active),inactive,inactive,inactive,inactive
CC(C)[C@@H]1c2ccc(O)cc2C[C@H]2C(=O)N(C3CCCCC3)C(=O)N21,88% (active),2%,0,95% (active),inactive,inactive,inactive,inactive
O=C1C2=C(Nc3ccccc3SC2c2cccs2)c2ccccc21 (stereo not drawn),93% (active),8%,5,96% (active),inactive,inactive,inactive,inactive
CC(CN1CCN(C)CC1)C(=O)Nc1ccc(-c2ccc(-c3nc4ccc(F)cc4[nH]3)cc2)cc1 (stereo not drawn),87% (active),19%,-5,101% (active),inactive,inactive,inactive,inactive
COc1ccc(OCCON)cc1,-3%,0%,-2,98% (active),inactive,inactive,inactive,inactive
Cc1nnc2c(N(C(=O)NCCc3ccccc3)C(=O)NCCc3ccccc3)cc3cc(Cl)ccc3n12,34%,0%,-5,91% (active),inactive,inactive,inactive,inactive
CN1CCC(NCc2ccc(-c3cccc(S(=O)(=O)NCc4ccccc4)c3)cc2)CC1,94% (active),72% (active),-3,101% (active),inactive,inactive,inactive,inactive
O=C(Nc1cccc(N2CCC(NCCCn3ccnc3)CC2)c1)c1cccc(C(F)(F)F)c1,2%,8%,3,101% (active),inactive,inactive,inactive,inactive
Cc1sc2nc(CSc3ccccc3)nc(N3CCN(CC(=O)NC4CC4)CC3)c2c1C,95% (active),2%,1,96% (active),inactive,inactive,inactive,inactive
CC(C)c1ccc(S(=O)(=O)N(c2ccc3c(c2)OCO3)C2CCN(Cc3ccccc3)C2)cc1 (stereo not drawn),92% (active),1%,0,100% (active),inactive,inactive,inactive,inactive
CC1CCCN(S(=O)(=O)c2ccc(NC(=O)c3cc(-c4ccccc4O)n[nH]3)cc2)C1 (stereo not drawn),49%,12%,3,93% (active),inactive,inactive,inactive,inactive
NC(N)=NN=CC(=O)Nc1ccc(Cl)c(C(F)(F)F)c1,0%,-6%,0,100% (active),inactive,inactive,inactive,inactive
Cc1cc(N[C@@H](Cc2ccccc2)C(=O)NC2CCCC2)nc(Nc2ccccc2)n1,82% (active),3%,0,100% (active),inactive,inactive,inactive,inactive
O=C(c1cc(C(=O)NC2CCCCC2)c(=O)n(C2CCCCC2)c1)c1cc(F)ccc1O,98% (active),22%,-2,99% (active),inactive,inactive,inactive,inactive
Cc1cc(NN=Cc2cccc(F)c2)c2cccc(C)c2n1,53% (active),14%,5,100% (active),inactive,inactive,inactive,inactive
N#Cc1ccc2c(c1)CCN(CCC1CCC(NC(=O)/C=C/c3c[nH]c4ccc(F)cc34)CC1)CC2 (stereo not drawn),83% (active),18%,4,101% (active),inactive,inactive,inactive,inactive

SMILES,growth inhibition [1],inhibition [2],inhibition [3] [%],growth inhibition [4],outcome [5],outcome [6],outcome [7],outcome [8]
O=C(NCCCN1CCC(N2CCCCC2)CC1)C1=Cc2cc(Br)ccc2OC1,19%,26%,-1,100% (active),inactive,inactive,inactive,inactive
FC(F)(F)c1ccc2nc(-c3ccc(-c4cccc(CNCCN5CCNCC5)c4)s3)[nH]c2c1,39%,22%,5,91% (active),inactive,inactive,inactive,inactive
Clc1ncnc2scc(-c3ccc(Br)cc3)c12,96% (active),-3%,-2,95% (active),inactive,inactive,inactive,inactive
CCCc1cc(N2CCC(N(CC)CC)C2)nc(Nc2ccc(OC)cc2)n1 (stereo not drawn),4%,9%,4,90% (active),inactive,inactive,inactive,inactive
O=C(CCOc1ccccc1)NCC1CCCO1 (stereo not drawn),-11%,-10%,-3,92% (active),inactive,inactive,inactive,inactive
Cc1cc(NN=Cc2ccccc2F)c2ccccc2n1,81% (active),14%,1,101% (active),inactive,inactive,inactive,inactive
O=C(Nc1ccc(-c2cccc(-c3nc4ccc(F)cc4[nH]3)c2)cc1)c1ccncc1,18%,58% (active),-5,96% (active),inactive,inactive,inactive,inactive
N[C@@H](Cc1cc(I)c(Oc2ccc(O)c(C(=O)O)c2)c(I)c1)C(=O)O,21%,57% (active),-1,97% (active),inactive,inactive,inactive,inactive
Cc1[nH]c(C)c(-c2ccc(-c3ccccc3C(F)(F)F)nc2)c(=O)c1Br,96% (active),-3%,-3,97% (active),inactive,inactive,inactive,inactive
CC1(C)N=C(N)N=C(N)N1OCc1cccc(Cl)c1Cl,75% (active),68% (active),-1,92% (active),inactive,inactive,inactive,inactive
CC[C@H]1CN(Cc2ccco2)CC[C@H]1CCCc1ccnc2ccc(O)cc12,14%,31%,-1,93% (active),inactive,inactive,inactive,inactive
Cc1[nH]c(-c2ccc(F)cc2)cc1C(=O)NC1CCN(Cc2ccccc2)CC1,9%,6%,-2,84% (active),inactive,inactive,inactive,inactive
O=c1c(Br)c(C(F)(F)F)[nH]c2ccc(Oc3ccccc3)cc12,17%,6%,0,91% (active),inactive,inactive,inactive,inactive
COC(=O)CCCCOc1cc(Cc2cnc(N)nc2N)cc(OC)c1OC,-1%,-10%,-3,97% (active),inactive,inactive,inactive,inactive
CC(C)CN(Cc1c(O)ccc2[nH]c(-c3ccc(F)cc3F)nc12)CC(C)C,92% (active),11%,-2,98% (active),inactive,inactive,inactive,inactive
Cc1cccc2[nH]c(-c3cccc(-c4ccc(NC(=O)NCc5ccccc5)cc4)c3)nc12,47%,35%,-2,101% (active),inactive,inactive,inactive,inactive
COc1ccc(Cn2c(Nc3cccc(C(F)(F)F)c3)nc3cc(C(=O)NC4CC4)cnc32)cc1Cl,96% (active),-2%,-3,94% (active),inactive,inactive,inactive,inactive
COc1cccc(CN2CCCN(Cc3cccc(NC(=O)c4cc5ccccc5s4)c3)CC2)c1,16%,17%,-9,89% (active),inactive,inactive,inactive,inactive
Cc1cccc2[nH]c(-c3cccc(-c4ccc(NC(=O)Nc5cccc(C#N)c5)cc4)c3)nc12,91% (active),50% (active),6,101% (active),inactive,inactive,inactive,inactive
OCC1CCN(Cc2cccc(-c3ccc(-c4nc5ccc(F)cc5[nH]4)cc3)c2)CC1,86% (active),11%,4,101% (active),inactive,inactive,inactive,inactive
